The values that follow come from ChEMBL document CHEMBL1961873, “Compounds: GSK PKIS; Assays: Nanosyn kinase panel” (2012).

The target of assay [1] is RAC-alpha serine/threonine-protein kinase (Homo sapiens) (UniProt P31749). Particulars: at 0.1 µM.
For assay [2] the target is unchanged. Particulars: at 1 µM.
Assay [3] addresses RAC-beta serine/threonine-protein kinase (Homo sapiens) (UniProt P31751). The settings on record: at 0.1 µM.
For assay [4] the target is unchanged. Particulars: at 1 µM.
Assay [5] addresses RAC-gamma serine/threonine-protein kinase (Homo sapiens) (UniProt Q9Y243). Particulars: at 0.1 µM.
Assay [6] shares this target. The settings on record: at 1 µM.
Assay [7] addresses G protein-coupled receptor kinase 6 (Homo sapiens) (UniProt P43250). Particulars: at 0.1 µM.
The target is the same in assay [8]. Particulars: at 1 µM.
For assay [9], the target named is T1, Rhodopsin kinase GRK7 (Homo sapiens) (UniProt Q8WTQ7).
T1 sequence (whole entry): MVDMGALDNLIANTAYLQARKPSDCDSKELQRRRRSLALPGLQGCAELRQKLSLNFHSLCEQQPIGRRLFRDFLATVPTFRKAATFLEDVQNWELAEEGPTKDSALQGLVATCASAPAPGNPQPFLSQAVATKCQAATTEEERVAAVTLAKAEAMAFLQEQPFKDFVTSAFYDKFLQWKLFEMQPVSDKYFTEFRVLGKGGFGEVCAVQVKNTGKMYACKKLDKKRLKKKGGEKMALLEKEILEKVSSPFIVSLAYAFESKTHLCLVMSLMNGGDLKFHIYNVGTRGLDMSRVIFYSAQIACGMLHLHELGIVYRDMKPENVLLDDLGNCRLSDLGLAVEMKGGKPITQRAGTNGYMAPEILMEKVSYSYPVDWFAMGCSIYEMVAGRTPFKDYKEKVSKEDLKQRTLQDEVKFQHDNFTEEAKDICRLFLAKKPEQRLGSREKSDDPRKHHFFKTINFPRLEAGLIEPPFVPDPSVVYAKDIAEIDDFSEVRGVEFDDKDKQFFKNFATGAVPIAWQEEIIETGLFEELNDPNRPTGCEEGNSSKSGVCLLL
Particulars: at 0.1 µM.

For assay [10], the target named is T1, Rhodopsin kinase GRK7 (Homo sapiens). The settings on record: at 1 µM.
Assay [11] addresses Serine/threonine-protein kinase MRCK alpha (Homo sapiens) (UniProt Q5VT25). The settings on record: at 0.1 µM.
Assay [12] has the same target. Particulars: at 1 µM.
For assay [13], the target named is Serine/threonine-protein kinase MRCK beta (Homo sapiens) (UniProt Q9Y5S2). Particulars: at 0.1 µM.
The target is the same in assay [14]. Particulars: at 1 µM.
Assay [15] deals with Ribosomal protein S6 kinase alpha-5 (Homo sapiens) (UniProt O75582). Particulars: at 0.1 µM.
The target is the same in assay [16]. Particulars: at 1 µM.
In assay [17] the target is Ribosomal protein S6 kinase alpha-4 (Homo sapiens) (UniProt O75676). Particulars: at 0.1 µM.
Assay [18] has the same target. The settings on record: at 1 µM.
For assay [19], the target named is Ribosomal protein S6 kinase beta-1 (Homo sapiens) (UniProt P23443). The settings on record: at 0.1 µM.
For assay [20] the target is unchanged. The settings on record: at 1 µM.

Serine/threonine-protein kinase MRCK beta (Homo sapiens), sequence (Q9Y5S2 whole entry): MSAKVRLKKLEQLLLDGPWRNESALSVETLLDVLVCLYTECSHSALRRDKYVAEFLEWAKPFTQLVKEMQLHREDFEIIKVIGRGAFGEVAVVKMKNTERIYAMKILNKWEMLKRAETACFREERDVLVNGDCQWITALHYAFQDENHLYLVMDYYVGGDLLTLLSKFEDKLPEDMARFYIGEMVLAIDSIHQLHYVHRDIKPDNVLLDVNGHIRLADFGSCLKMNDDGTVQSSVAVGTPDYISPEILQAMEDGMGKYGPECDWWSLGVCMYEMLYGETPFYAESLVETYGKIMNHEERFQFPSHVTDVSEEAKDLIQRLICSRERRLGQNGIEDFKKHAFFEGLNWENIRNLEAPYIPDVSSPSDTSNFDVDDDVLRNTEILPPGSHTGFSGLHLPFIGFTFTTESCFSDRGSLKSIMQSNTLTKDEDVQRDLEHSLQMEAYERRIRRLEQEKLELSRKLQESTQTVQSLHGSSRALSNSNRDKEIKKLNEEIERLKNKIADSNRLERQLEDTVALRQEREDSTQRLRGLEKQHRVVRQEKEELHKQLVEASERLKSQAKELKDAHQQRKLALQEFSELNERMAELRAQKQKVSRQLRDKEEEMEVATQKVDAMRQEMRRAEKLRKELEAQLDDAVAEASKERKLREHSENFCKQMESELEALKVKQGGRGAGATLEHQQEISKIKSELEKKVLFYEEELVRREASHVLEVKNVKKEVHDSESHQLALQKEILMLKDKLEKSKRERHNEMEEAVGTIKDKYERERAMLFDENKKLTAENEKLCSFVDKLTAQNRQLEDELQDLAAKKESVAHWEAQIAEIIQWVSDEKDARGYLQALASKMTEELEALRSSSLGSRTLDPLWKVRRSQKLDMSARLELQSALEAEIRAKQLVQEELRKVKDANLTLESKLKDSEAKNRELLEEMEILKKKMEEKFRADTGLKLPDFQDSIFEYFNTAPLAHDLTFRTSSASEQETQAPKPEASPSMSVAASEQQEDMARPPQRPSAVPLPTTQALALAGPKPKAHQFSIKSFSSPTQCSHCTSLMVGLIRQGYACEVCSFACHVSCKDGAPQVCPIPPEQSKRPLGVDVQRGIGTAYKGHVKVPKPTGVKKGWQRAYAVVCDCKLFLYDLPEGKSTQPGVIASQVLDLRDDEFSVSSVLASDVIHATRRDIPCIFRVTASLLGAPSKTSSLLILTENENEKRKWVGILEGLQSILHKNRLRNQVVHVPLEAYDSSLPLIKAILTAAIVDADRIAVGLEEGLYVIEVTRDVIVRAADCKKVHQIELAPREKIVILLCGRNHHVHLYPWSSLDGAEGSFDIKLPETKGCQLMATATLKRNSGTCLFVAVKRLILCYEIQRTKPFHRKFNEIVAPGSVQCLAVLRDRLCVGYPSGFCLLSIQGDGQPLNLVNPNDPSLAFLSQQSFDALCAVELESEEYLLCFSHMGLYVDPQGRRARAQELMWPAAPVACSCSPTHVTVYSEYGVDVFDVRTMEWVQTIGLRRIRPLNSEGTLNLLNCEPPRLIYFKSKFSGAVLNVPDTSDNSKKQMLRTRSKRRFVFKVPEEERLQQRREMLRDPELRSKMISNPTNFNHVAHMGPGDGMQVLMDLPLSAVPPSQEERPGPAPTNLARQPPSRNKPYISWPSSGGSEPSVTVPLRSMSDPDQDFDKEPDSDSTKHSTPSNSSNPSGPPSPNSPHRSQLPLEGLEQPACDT
G protein-coupled receptor kinase 6 (Homo sapiens), sequence (P43250 whole entry, looked up): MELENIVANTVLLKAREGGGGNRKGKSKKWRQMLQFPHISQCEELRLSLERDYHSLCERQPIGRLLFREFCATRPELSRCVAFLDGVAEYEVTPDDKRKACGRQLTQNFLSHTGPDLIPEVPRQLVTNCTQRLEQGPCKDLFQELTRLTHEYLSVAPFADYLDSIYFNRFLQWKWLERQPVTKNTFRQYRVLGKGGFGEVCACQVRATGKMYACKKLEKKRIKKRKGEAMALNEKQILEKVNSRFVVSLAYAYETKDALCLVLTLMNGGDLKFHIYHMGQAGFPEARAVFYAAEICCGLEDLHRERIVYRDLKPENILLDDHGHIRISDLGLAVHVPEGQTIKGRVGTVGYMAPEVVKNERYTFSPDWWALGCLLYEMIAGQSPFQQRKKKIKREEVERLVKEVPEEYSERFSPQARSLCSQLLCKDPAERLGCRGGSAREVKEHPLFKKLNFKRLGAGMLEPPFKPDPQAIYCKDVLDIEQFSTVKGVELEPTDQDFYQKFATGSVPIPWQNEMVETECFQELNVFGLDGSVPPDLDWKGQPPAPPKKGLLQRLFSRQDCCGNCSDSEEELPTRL
RAC-gamma serine/threonine-protein kinase (Homo sapiens), sequence (Q9Y243 whole entry): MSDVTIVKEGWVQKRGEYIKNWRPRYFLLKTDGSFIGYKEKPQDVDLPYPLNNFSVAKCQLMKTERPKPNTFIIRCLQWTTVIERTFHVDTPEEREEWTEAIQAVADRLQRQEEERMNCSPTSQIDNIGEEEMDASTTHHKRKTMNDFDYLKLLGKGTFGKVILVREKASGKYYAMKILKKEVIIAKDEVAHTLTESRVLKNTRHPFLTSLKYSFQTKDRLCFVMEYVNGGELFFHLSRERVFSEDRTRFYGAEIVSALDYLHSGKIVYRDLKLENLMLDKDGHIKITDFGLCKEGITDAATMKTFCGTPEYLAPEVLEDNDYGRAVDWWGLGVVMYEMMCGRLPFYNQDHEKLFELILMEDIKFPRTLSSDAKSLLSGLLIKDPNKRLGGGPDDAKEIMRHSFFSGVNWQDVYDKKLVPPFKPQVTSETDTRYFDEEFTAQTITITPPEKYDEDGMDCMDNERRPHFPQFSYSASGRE
Ribosomal protein S6 kinase beta-1 (Homo sapiens), sequence (P23443 whole entry, looked up): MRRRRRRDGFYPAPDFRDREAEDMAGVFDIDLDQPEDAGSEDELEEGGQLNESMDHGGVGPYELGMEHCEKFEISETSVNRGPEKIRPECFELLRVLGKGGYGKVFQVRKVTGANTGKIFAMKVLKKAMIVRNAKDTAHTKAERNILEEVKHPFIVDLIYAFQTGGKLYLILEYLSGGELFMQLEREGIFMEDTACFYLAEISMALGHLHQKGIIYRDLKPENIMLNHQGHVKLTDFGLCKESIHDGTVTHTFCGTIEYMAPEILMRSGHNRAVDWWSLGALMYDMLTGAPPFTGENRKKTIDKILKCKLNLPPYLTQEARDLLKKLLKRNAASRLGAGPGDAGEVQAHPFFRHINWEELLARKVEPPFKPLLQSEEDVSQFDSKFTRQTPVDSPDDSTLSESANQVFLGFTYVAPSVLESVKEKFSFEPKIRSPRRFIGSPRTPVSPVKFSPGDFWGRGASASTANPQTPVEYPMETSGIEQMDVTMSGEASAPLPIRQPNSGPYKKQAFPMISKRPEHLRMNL
Serine/threonine-protein kinase MRCK alpha (Homo sapiens), sequence (Q5VT25 whole entry): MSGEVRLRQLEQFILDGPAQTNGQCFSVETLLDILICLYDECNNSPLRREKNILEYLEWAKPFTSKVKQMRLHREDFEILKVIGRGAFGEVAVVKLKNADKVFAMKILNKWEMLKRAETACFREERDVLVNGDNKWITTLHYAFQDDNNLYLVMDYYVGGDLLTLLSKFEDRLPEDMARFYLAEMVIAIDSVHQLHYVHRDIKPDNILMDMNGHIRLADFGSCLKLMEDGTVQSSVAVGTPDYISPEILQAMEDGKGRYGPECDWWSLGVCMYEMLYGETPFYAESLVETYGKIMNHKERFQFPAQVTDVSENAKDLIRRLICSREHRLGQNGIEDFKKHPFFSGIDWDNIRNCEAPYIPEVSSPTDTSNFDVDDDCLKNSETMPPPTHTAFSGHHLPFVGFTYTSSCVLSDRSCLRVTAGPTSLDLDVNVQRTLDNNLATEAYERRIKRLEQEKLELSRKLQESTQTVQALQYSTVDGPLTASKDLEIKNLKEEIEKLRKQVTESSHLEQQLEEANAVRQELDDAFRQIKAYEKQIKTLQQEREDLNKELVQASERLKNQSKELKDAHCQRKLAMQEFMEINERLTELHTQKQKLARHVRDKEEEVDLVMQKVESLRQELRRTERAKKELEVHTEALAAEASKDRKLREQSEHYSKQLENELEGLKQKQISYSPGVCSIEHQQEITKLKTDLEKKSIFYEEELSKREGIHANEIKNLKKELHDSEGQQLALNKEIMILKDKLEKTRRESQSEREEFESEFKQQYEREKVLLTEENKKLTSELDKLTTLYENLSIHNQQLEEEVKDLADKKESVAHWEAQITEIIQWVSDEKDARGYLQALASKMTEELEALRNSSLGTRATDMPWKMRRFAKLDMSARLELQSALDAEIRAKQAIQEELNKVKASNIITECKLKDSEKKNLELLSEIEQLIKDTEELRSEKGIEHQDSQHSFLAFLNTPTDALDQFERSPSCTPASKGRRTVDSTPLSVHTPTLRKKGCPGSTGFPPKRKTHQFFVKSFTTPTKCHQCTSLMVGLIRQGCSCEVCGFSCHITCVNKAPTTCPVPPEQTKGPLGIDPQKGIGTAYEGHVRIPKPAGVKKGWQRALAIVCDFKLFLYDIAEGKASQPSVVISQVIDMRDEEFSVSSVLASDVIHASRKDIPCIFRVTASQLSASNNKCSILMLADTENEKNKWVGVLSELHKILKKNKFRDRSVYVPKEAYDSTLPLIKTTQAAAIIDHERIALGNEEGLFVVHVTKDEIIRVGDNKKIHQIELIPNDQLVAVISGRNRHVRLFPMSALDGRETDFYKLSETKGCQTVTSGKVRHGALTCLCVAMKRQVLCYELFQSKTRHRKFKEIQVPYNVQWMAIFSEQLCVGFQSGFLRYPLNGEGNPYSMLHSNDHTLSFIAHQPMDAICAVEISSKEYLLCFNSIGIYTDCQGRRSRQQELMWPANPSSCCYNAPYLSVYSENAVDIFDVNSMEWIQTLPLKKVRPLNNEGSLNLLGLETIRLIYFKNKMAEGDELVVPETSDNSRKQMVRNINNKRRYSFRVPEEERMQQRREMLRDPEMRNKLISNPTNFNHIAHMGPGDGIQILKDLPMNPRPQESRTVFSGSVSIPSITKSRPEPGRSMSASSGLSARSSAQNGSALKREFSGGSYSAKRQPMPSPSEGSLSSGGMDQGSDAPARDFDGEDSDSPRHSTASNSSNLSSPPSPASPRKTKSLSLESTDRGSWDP

The term inhibition denotes the relative decrease from the control value, in per cent. As for `CCn1c(-c2nonc2N)nc2ccccc21`, the inhibition worked out at 1.46% in assay [1]; 2.48% in assay [2]; 0.69% in assay [3]; 2.24% in assay [4]; 0.81% in assay [5]; 3.67% in assay [6]. The inhibition was 1.21% in [7]; -3.25% in assay [8]; 1.89% in assay [9]; -9.67% in [10]; 1.63% in [11]; 10.9% in assay [12]. Also, the inhibition in [13] came out at 1.39%; in assay [14] it was 10.9%; in [15], 23.3%; in [16], 62.5%; in assay [17] it was 7.88%; in assay [18], 40.4%. Besides, the inhibition in [19] turned out to be 22.1%; in assay [20], 70.5%.
Regarding `N#Cc1c(NC(=O)c2ccc(F)cc2)sc2c1CCCC2`, the inhibition was -0.22% in [1]; 0.69% in [2]; 0.36% in assay [3]; 0.77% in assay [4]; 2.13% in assay [5]; 0.2% in assay [6]. For the same molecule, the inhibition in [7] is 2.85%; in assay [8], 4.08%; in assay [9], 0.7%; in [10] it was 4.43%; in assay [11], 0.16%; in [12] it was -0.05%. For the same molecule, the inhibition was -0.27% in [13]; 1.57% in assay [14]; 1.16% in [15]; 2.08% in [16]; 0.1% in assay [17]; 2.25% in assay [18]. Further, the values for the inhibition in assay [19] and in assay [20] were -0.29% and 0.86%, respectively.
`CC1=C(C(=O)Nc2cc(Cl)c3[nH]ncc3c2)C(c2ccc(C(F)(F)F)cc2)CC(=O)N1` (stereo not given): the inhibition stood at 0.52% in assay [1]; 5.71% in assay [2]; 1.33% in [3]; 3.66% in [4]; 2.98% in assay [5]; 22.1% in assay [6]. Also, the inhibition was 4.52% in [7]; 13.4% in assay [8]; 3.32% in assay [9]; 16.4% in assay [10]; 17.2% in assay [11]; 64.6% in assay [12]. Besides, the inhibition came out at 23.8% in assay [13]; 65.5% in [14]; 56.3% in assay [15]; 81.7% in assay [16]; 32.4% in assay [17]; 68.9% in assay [18]. Also, the inhibition turned out to be 8.47% in assay [19] and 41.7% in [20].
Consider `CC(C)(CO)CNC(=O)c1ccc2c(c1)/C(=N/Nc1ccc(S(N)(=O)=O)cc1)C(=O)N2`, for which the inhibition was 0.16% in [1]; -0.56% in [2]; -1.39% in assay [3]; 0.25% in assay [4]; -0.59% in [5]; 2.3% in [6]. Also, the inhibition in assay [7] is 0.67%; in [8], 9.38%; in assay [9] it was 2.93%; in [10], -0.41%; in assay [11], -0.66%; in [12] it was -2.01%. In addition, the inhibition in assay [13] was 0.21%; in [14], 1.07%; in assay [15], 0.88%; in assay [16] it was 0.97%; in assay [17] it was 1.15%; in assay [18], 6.02%. The inhibition in [19] was -0.13%; in assay [20] it was 2.2%.
In the case of `CNC(=O)c1cc(-c2ccc(F)cc2)cc(-c2ccc(S(=O)(=O)N3CCCC3)cc2)c1N`, the inhibition is 0.66% in assay [1]; 0.31% in assay [2]; 1.23% in [3]; 1.37% in assay [4]; 0.7% in assay [5]; 3.34% in [6]. Further, the inhibition in [7] was found to be 1.55%; in assay [8], 2.77%; in [9], 9.52%; in assay [10], 2.15%; in assay [11], 1.92%; in assay [12] it was 0.6%. Also, the inhibition was -1.06% in assay [13]; -0.2% in [14]; 9.11% in assay [15]; 8.3% in assay [16]; 1.23% in assay [17]; 1.99% in [18]. Further, the inhibition in assay [19] was 0.63%; in [20], 1.47%.
In the case of `NS(=O)(=O)c1ccc(Nc2ncc(-c3ccccc3)o2)cc1`, the inhibition came to 0.78% in assay [1]; 0.93% in [2]; 2.08% in assay [3]; 1.95% in assay [4]; 0.97% in assay [5]; 1.49% in [6]. Also, the inhibition was 4.73% in assay [7]; 3.06% in [8]; 2.42% in [9]; 2.99% in assay [10]; -0.91% in [11]; -1.21% in [12]. Moreover, the inhibition was found to be 0.24% in [13]; 1.14% in assay [14]; 3.01% in [15]; 4.81% in [16]; 3% in assay [17]; 5.37% in assay [18]. Also, the inhibition in [19] was found to be 2.3%; in [20], 3.51%.
Consider `CNC(=O)c1cncc(/C=C/c2ccccc2Cl)c1`, for which the inhibition in [1] is 0.07%; in [2] it was 1.96%; in assay [3] it was 0.21%; in assay [4] it was 0.07%; in assay [5], -0.57%; in assay [6] it was 0.32%. In addition, the inhibition stood at 1.74% in [7]; 10.9% in [8]; 2.3% in assay [9]; 10.8% in assay [10]; 1.52% in assay [11]; 2.33% in assay [12]. Moreover, the inhibition in [13] was -0.05%; in assay [14] it was 0.26%; in assay [15], 3.05%; in assay [16] it was 3.68%; in assay [17], 1.83%; in assay [18] it was 1.78%. For the same molecule, the inhibition in assay [19] came to 0.27%; in [20], 0.23%.
In the case of `COc1ccc(-c2oc3ncnc(N)c3c2-c2ccc(NC(=O)Nc3cc(C(F)(F)F)ccc3F)cc2)cc1`, the inhibition in assay [1] stood at 1.18%; in assay [2], 1.66%; in assay [3], 3.21%; in assay [4], 2.57%; in assay [5], 1.23%; in assay [6], 2.55%. Besides, the inhibition in [7] was 4.19%; in assay [8] it was 12.7%; in [9], 4.51%; in [10], 22%; in assay [11] it was 0.52%; in assay [12] it was 6.52%. The inhibition is 0.63% in assay [13]; 1.86% in [14]; 5.16% in assay [15]; 16.1% in assay [16]; 4.9% in [17]; 24.2% in assay [18]. The figures for the inhibition in [19] and in assay [20] were 11.7% and 68.2%, respectively.
